Inconclusive results are not listed. Where a call stands in place of a potency, no number is given. The source made the active and inactive calls. Calls follow the shape of the dose curve; as a rule, active = well fitted cell-killing curve with a large enough effect; inconclusive = small, poorly fitted or top-dose-only effect; inactive = flat fitted curve, though single readings scatter.
Potency is read from the fitted curve at half-maximal effect.

The test can be described thus: Identifying Small Molecule Inhibitors of Pancreatic Cancer Stem Cells (SN12C, Adherent) (AID 1259358).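 Also: cell survival measured after 48 h of compound exposure.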 As to conditions: viability/growth inhibition; series mostly up to 46.1 µM. From the text: Progenitor-like cancer cells, often referred to as cancer stem cells (CSC), are believed to be the drivers of therapeutic resistance and rapid recurrence. CSCs are postulated to reside in specific niches characterized by low oxygen tension, limited nutrient supply, and high redox load. Selectively targeting CSC, alone or in combination with cytotoxic agents, as a means to produce durable remissions is an appealing concept. Modeling these cells in in vitro setting is an important step in finding new therapies and/or targets. Multiple reports highlight that forcing cells in culture into 3-dimensionaly architectures (spheroids) re-establishes key progenitor-like transcriptional signatures. Pancreatic cancer is among the diseases with the most dismal outlook which is driven, largely, by recurance following front-line therapies. […] In hopes of deriving new insight into the targeting of these pancreatic CSCs we examined three established pancreatic cancer cell lines in cytotoxicity assays versus a collection of approved and investigational drugs. Importantly, we screened these lines as traditional monolayer (2D) and spheroid (3D) formats to gain an appreciation of agents with differential activity.
Multicellular tumor spheroids from Panc1, MiaPaCa-2, and the primary low-passage tissue culture line SB.06 were seeded in stem cell media (SCM) in nonadherent 6-well plates coated with hydrogel (Corning Life Sciences, Chelmsford, Mass) and pancreatic spheres generated for 14 days before screening. Cells were seeded into 1536-well solid-bottom white tissue culture treated Greiner Bio One Plates (789173-F) using a MultiDrop Combi (Thermofisher Scientific) dispenser and a small sterile cassette. One column was media alone to be used as a :"no cells" control. The plates were then covered with sterilized stainless steel gasketed lids from Kalypsys. After allowing cells to attach for 4 hours, 23 nL of test compound or control (negative control DMSO and positive control 9.2 uM Bortezomib-final) were added from a 1536-well polypropylene compound source plate to each well using a 1536 head pin tool from Kalypsys. Cells were then incubated for 48 hours at 37C, 95% relative humidity and 5% CO2. After 48 hours, plates were removed from the incubator and 3 uL of CellTiter-Glo (Promega) was added using an Aurora Flying Reagent Dispenser Bioraptor. Plates were incubated at room temperature for 10 minutes prior to reading the luminescence on the Viewlux (PerkinElmer). The relative luciferase units are used to calculate the percent activity using the activity of DMSO in the cells and no cells columns for normalization of no inhibition and full inhibition respectively.
On to `Cc1c(CN2CCN(C(=O)C(C)C)CC2)sc2c(N3CCOCC3)nc(-c3cnc(N)nc3)nc12`, for which the Potency is 93.5 nM (active).

Turning to `O=C(Nc1ccc(F)c(C(F)(F)F)c1)Nc1nnc(-c2ccncc2)s1`, the Potency result is “inactive”.

Regarding `Cn1c(=O)c(F)c(Nc2ccc(I)cc2F)c2c(=O)n(C[C@@H](O)CO)cnc21`, the Potency is 418 nM (active).

As for `Cc1n[nH]c(C)c1Cc1sc2c(c1C(=O)N1C[C@H](O)CO1)c(=O)n(C)c(=O)n2CC(C)C`, the Potency entry was “inactive”.

With `C[C@H](NC(=O)Cc1cc(F)cc(F)c1)C(=O)N[C@@H]1C(=O)N(C)c2ccccc2-c2ccccc21`, the Potency entry was “inactive”.

For `C#Cc1cccc(Nc2ncnc3cc(OCCOC)c(OCCOC)cc23)c1`, the Potency is 8330 nM (active).

For `Cn1cnc2c(F)c(Nc3ccc(Br)cc3Cl)c(C(=O)NOCCO)cc21`, the Potency is 1180 nM (active).

Consider `Cc1cc(Nc2nc(N[C@@H](C)c3ncc(F)cn3)ncc2Cl)n[nH]1`, for which the Potency result is “inactive”.

Take `NC(=O)c1ccc(-c2nc(-c3ccc4c(c3)OCO4)c(-c3ccccn3)[nH]2)cc1`: the Potency result was “inactive”.

Regarding `O=C1CCCC2=C1C(c1[nH]ncc1Cl)N=C(Nc1nc3ccccc3o1)N2` (stereo not given), the Potency entry is “inactive”.

As for `COc1cc2nccc(Oc3ccc(NC(=O)NC4CC4)c(Cl)c3)c2cc1C(N)=O`, the Potency is 18700 nM (active).

For `NC(=O)C1CCCc2c1[nH]c1ccc(Cl)cc21` (stereo not given), the Potency entry is “inactive”.

Regarding `OCCn1cc(-c2cnc3nnn(Cc4ccc5ncccc5c4)c3n2)cn1`, the Potency result was “inactive”.

Consider `CCCc1nn(C)c2c(=O)[nH]c(-c3cc(S(=O)(=O)N4CCN(C)CC4)ccc3OCC)nc12`, for which the Potency result was “inactive”.

Take `COc1ccc(-c2ccc3c(N4CCOC[C@H]4C)nc(N4CCOC[C@H]4C)nc3n2)cc1CO`: the Potency is 14.8 nM (active).

Take `CS(=O)(=O)Oc1ccc2c(NC(N)=O)c(C(=O)c3ccc(Cl)cc3Cl)oc2c1`: the Potency result is “inactive”.

As for `CCn1c(-c2nonc2N)nc2cnc(Oc3cccc(NC(=O)c4ccc(OCCN5CCOCC5)cc4)c3)cc21`, the Potency result was “inactive”.

On to `Cc1c(CCOc2ccc(C(=O)O)cc2)c2cc(Cl)ccc2n1C(c1ccccc1)c1ccccc1`, for which the Potency entry is “inactive”.

Regarding `CCCS(=O)(=O)Nc1ccc(F)c(C(=O)c2c[nH]c3ncc(-c4ccc(Cl)cc4)cc23)c1F`, the Potency result was “inactive”.

Consider `CCC(C)N(C)C(=O)c1cc2ccccc2c(-c2ccccc2Cl)n1` (stereo not given), for which the Potency result was “inactive”.

As to `COc1nc(-c2ccc3c(c2)OCO3)n(-c2ccc(NC(=O)CSc3ccccc3)cc2)n1`, the Potency entry is “inactive”.

As to `Nc1nc2ccc(OC(F)(F)F)cc2s1`, the Potency result is “inactive”.

As to `Cc1cc(C=c2sc3nc4ccccc4n3c2=O)c(C)n1-c1ccccc1`, the Potency result is “inactive”.

For the molecule `CCc1ccc(CCOc2ccc(CC3SC(=O)NC3=O)cc2)nc1` (stereo not given), the Potency result is “inactive”.

With `OC[C@H](Cc1ccccc1)Nc1nc(Oc2ccc3c(c2)CCC3)nc2c1ncn2Cc1ccc(-c2ccccc2)cc1`, the Potency result is “inactive”.

For `CN(C)c1ccc(C2Nc3ccc4ccccc4c3C3=C2C(=O)CC(C)(C)C3)cc1Br` (stereo not given), the Potency entry was “inactive”.

For the molecule `COc1ccc(-c2ccc3c(N4CCOCC4)nc(N4C[C@@H](C)O[C@@H](C)C4)nc3n2)cc1CO`, the Potency is 235 nM (active).

In the case of `Cc1cnc(Nc2ccc(OCCN3CCCC3)cc2)nc1Nc1cccc(S(=O)(=O)NC(C)(C)C)c1`, the Potency entry was “inactive”.

For `CC(C)c1onc(-c2c(Cl)cccc2Cl)c1COc1ccc(/C=C/c2cccc(C(=O)O)c2)c(Cl)c1`, the Potency entry is “inactive”.

With `Cc1ccc(NC(=O)c2cccc(C(C)(C)C#N)c2)cc1Nc1ccc2ncn(C)c(=O)c2c1`, the Potency was 7430 nM (active).

Turning to `NC(=O)c1ccc(-c2nc(-c3ccc4c(c3)OCCO4)c(-c3ccccn3)[nH]2)cc1`, the Potency entry is “inactive”.

As for `CC[C@@H](C)[C@H](NC(=O)[C@H](CC1CCCCC1)NC(=O)c1ccno1)C(=O)N1CCC2(CCc3ccccc32)CC1`, the Potency result was “inactive”.

For the molecule `O=S(=O)(N=Cc1c(O)ccc2ccccc12)c1cccs1`, the Potency result was “inactive”.

As for `CCOC(=O)C1=C[C@@]2(CC)CCCN3CCc4c(n1c1ccccc41)[C@H]32`, the Potency result is “inactive”.

As to `CN[C@@H](C)C(=O)N[C@H]1CCCC[C@H]2CC[C@@H](C(=O)N[C@@H](c3ccccc3)c3cn(CCCCc4ccc(CCCCn5cc([C@@H](NC(=O)[C@@H]6CC[C@@H]7CCCC[C@H](NC(=O)[C@H](C)NC)C(=O)N76)c6ccccc6)nn5)cc4)nn3)N2C1=O`, the Potency entry was “inactive”.

Turning to `Nc1cccc(S(=O)(=O)N2CCCN(S(=O)(=O)c3ccc4c(c3)OCCO4)CC2)c1`, the Potency entry is “inactive”.

On to `Cc1cccc(-c2nn(C(=S)Nc3ccccc3)cc2-c2ccnc3ccccc23)n1`, for which the Potency result is “inactive”.

`O=C(C1CC1)N1CC[C@@H](Cn2c(-c3ccc(-c4ccc5occc5c4)cc3)nc3cnccc32)C1`: the Potency entry is “inactive”.

For `C[C@]12CC[C@H](O)CC1=CC[C@@H]1[C@H]2CC[C@]2(C)C(c3cccnc3)=CC[C@H]12`, the Potency entry is “inactive”.

Consider `Nc1nccc(-c2ccc3noc(-c4ccc(Cl)cc4)c3c2)n1`, for which the Potency result was “inactive”.

For the origin of these results see PubChem BioAssay (NCATS).
